Among the data in PubChem BioAssay (Tox21) are Potency values, retold here.

Molecules are shown by their SMILES. Results filed as inconclusive are left out. Activity calls are given as the source filed them. Unless noted, calls come from the whole dose curve; as a rule, active = well fitted curve in the direction sought with a large enough effect in the repeat runs; inconclusive = weak or mixed curves; inactive = no such curve, though single readings can be large; an effect the other way counts as inactive or inconclusive.

Test [1] can be described thus: qHTS assay for small molecule agonists of the p53 signaling pathway (AID 651631; calls by dose curve; note: nearly all actives have a fitted effect of over 15% in size; note: potency is the fitted concentration of half-maximal effect). The method, boiled down: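 Read-out is beta-lactamase FRET fluorescence measured 2 h after substrate addition at room temperature, in HCT-116 cells with a p53 response element-driven reporter exposed to compounds for 16 h at 37 °C.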
(In qHTS, concentration-response curves come from the screen itself.)

A short description of test [2]: qHTS assay for small molecules that induce genotoxicity in human embryonic kidney cells expressing luciferase-tagged ATAD5 (AID 651632). Note: nearly all actives have a fitted effect of over 15% in size. Note: potency is the fitted concentration of half-maximal effect. The procedure, abridged: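 Increased luciferase signal from ATAD5-tagged reporter cells indicates DNA-damage-driven ATAD5 induction. HEK293T cells are treated for 16 hr at 37C before detection with Amplite.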
The nature of test [3]: qHTS assay for small molecules that induce genotoxicity in human embryonic kidney cells expressing luciferase-tagged ATAD5 - cell viability (AID 651634; calls by dose curve; note: nearly all actives have a fitted effect of over 25% in size). The procedure, abridged: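 Cytotoxicity counterscreen in HEK293T cells bearing an ATAD5-luciferase reporter: live-cell protease activity measured by CellTiter-Fluor fluorescence after 15.5 hr compound exposure.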
Test [4] is described as follows: qHTS assay for small molecule disruptors of the mitochondrial membrane potential - cell viability (AID 720634; calls by dose curve; note: nearly all actives have a fitted effect of over 20% in size; note: potency is the fitted concentration of half-maximal effect). The procedure, abridged:
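After overnight attachment at 37 C, HepG2 cells received compound or DMSO vehicle for 1 hr. Viability is then taken from ATP-driven luminescence following a 30 min room-temperature CellTiter-Glo step.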

A short description of test [5]: qHTS assay to test for compound auto fluorescence at 535 nm (green) in HepG2 cells (AID 720675).
A short description of test [6]: qHTS assay to test for compound auto fluorescence at 460 nm (blue) in HEK293 cells (AID 720678). The method, boiled down:
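Measured: blue fluorescence (Ex 405/Em 460 nm) of compound-treated HEK293 cells, incubated overnight at 37C with 5% CO2 and scaled to triamterene equivalents.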

Test [7] can be described thus: qHTS assay to test for compound auto fluorescence at 590 nm (red) in HEK293 cells (AID 720679). The procedure, abridged:
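Using HEK293 cells at 2,000 per well, the screen added 23 nL of each compound after cell attachment and incubated overnight (37C, 5% CO2). The plate reader then captured red-label fluorescence, Ex/Em 540/590nm.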

Test [8] can be described thus: qHTS assay for small molecule agonists of the p53 signaling pathway - cell viability (AID 651633; calls by dose curve;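 note: p53RE-bla HCT reporter cells with a stable beta-lactamase p53 reporter; series mostly up to about 83 µM; nearly all actives have a fitted effect of over 30% in size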). The procedure, abridged:
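p53RE-bla cells were treated with compound for 16 hours at 37 C. Cytotoxicity was then measured as CellTiter-Glo luminescence after 30 min at room temperature.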

Test [9] in a line: qHTS assay to test for compound auto fluorescence at 590 nm (red) in HepG2 cells (AID 720674). The method, boiled down:
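Fluorescence at 590 nm emission following 540 nm excitation was recorded from HepG2 wells one hour after compound transfer, with DMSO-only wells as vehicle and Rose Bengal sodium equivalency as the scale.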

Test [10] is described as follows: qHTS assay for small molecule disruptors of the mitochondrial membrane potential (AID 720635). Note: potency is the fitted concentration of half-maximal effect. The method, boiled down:
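HepG2 cells exposed to compound 1 hr at 37C, then Mito-MPS dye 30 min. Ratio read of aggregate (540/590 nm) versus monomer (490/535 nm) fluorescence.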

Regarding `COc1cc([C@@H]2c3cc4c(cc3C(O[C@@H]3O[C@@H]5COC(c6cccs6)O[C@H]5[C@H](O)[C@H]3O)C3COC(=O)[C@@H]32)OCO4)cc(OC)c1O` (stereo partly drawn), the Potency in [1] is 0.376 µM (active). The Potency result in test [2], in test [3], in [4], in test [5], in test [6] and in [7] was “inactive” throughout.
`CCCCCCCCCCCCCCCC(=O)O[C@@H]1[C@@H](O)[C@@H](O)[C@@H]([C@H](NC(=O)[C@@H]2C[C@@H](CCC)CN2C)[C@H](C)Cl)O[C@@H]1SC`: the Potency result in test [1], in test [2], in test [8], in [3], in test [9] and in test [5] was “inactive” throughout. The Potency entry in test [6] and in test [7] was “inactive” in each case.
As for `C[C@]12C=CC(=O)C=C1CC[C@@H]1[C@@H]2[C@@H](O)C[C@@]2(C)[C@H]1CC[C@]2(O)C(=O)COC(=O)CCC(=O)O`, the Potency entry in test [1], in [8], in test [3], in test [4], in [10] and in test [9] was “inactive” each time. Besides, the Potency entry in test [5], in [6] and in [7] was “inactive” in each case.
Consider `O=C1C(=O)c2ncccc2-c2cccnc21`, for which the Potency in test [1] is 1.68 µM (active); in [10], 26.6 µM (active). Further, the Potency result in test [2], in [3], in test [4], in test [9], in test [5] and in test [7] was “inactive” in each case.
Turning to `Cc1ccccc1CNc1ncnc2c1ncn2[C@@H]1O[C@H](CO)[C@@H](O)[C@H]1O`, the Potency result in test [1], in test [8], in test [3], in [4], in test [10] and in [9] was “inactive” in each case. Besides, the Potency entry in [5], in test [6] and in test [7] was “inactive” in each case.
In the case of `CCCC1C(=O)N2C(N(C)C)=Nc3ccc(C)cc3N2C1=O` (stereo not drawn), the Potency result in test [1], in [8], in test [3], in test [4], in test [10] and in test [9] was “inactive” in each case. For the same compound, the Potency result in test [5], in test [6] and in test [7] was “inactive” each time.
As for `c1ccc2c(CCC3CCNCC3)c[nH]c2c1`, the Potency entry in [1], in test [2], in [8], in test [3], in [9] and in test [5] was “inactive” in each case. Moreover, the Potency result in test [6] and in test [7] was “inactive” throughout.
On to `CC(=O)OCC(=O)[C@@]12OC3(CCCC3)O[C@@H]1C[C@H]1[C@@H]3CCC4=CC(=O)C=C[C@]4(C)[C@@]3(F)[C@@H](O)C[C@@]12C`, for which the Potency result in test [1], in test [8], in test [3], in [4], in [9] and in test [5] was “inactive” throughout. Besides, the Potency entry in test [6] and in test [7] was “inactive” each time. Moreover, the Potency in test [10] is 29.8 µM (active).
Take `CC(O)[C@@H]1NC(=O)[C@H](CCCCN)NC(=O)[C@@H](Cc2c[nH]c3ccccc23)NC(=O)[C@H](Cc2ccccc2)NC(=O)[C@@H](NC(=O)[C@H](N)Cc2ccccc2)CSSC[C@@H](C(=O)N[C@H](CO)[C@@H](C)O)NC1=O` (stereo partly drawn): the Potency result in test [1], in [2], in [8], in [3], in test [9] and in test [5] was “inactive” in each case. Further, the Potency result in [6] and in test [7] was “inactive” in each case.
On to `CNc1cc(OC)c(C(=O)N[C@H]2CCN(Cc3ccccc3)[C@H]2C)cc1Cl`, for which the Potency entry in test [1], in test [2], in [8], in test [4], in [9] and in test [5] was “inactive” throughout. Moreover, the Potency result in [6] and in test [7] was “inactive” in each case.
Regarding `CCCCC(=O)O[C@H]1CC[C@H]2[C@@H]3CCc4cc(O)ccc4[C@H]3CC[C@]12C`, the Potency result in [1], in [2], in [8], in test [9], in [5] and in test [6] was “inactive” in each case. For the same compound, the Potency entry in [7] is “inactive”. The Potency in test [4] is 29.8 µM (active); in test [10], 18.8 µM (active).
For `O=C(O)c1cc2ccccc2c(Cc2c(O)c(C(=O)O)cc3ccccc23)c1O`, the Potency entry in test [1], in [2], in test [3], in test [4], in test [9] and in test [5] was “inactive” each time. In addition, the Potency result in [6] and in test [7] was “inactive” in each case.
`COc1cc(C)c(/C=C/C(C)=C/C=C/C(C)=C/C(=O)O)c(C)c1C`: the Potency in [1] was 29.8 µM (active). For the same compound, the Potency entry in test [2], in [3], in [4], in test [10], in [9] and in [5] was “inactive” throughout. Moreover, the Potency result in test [6] and in test [7] was “inactive” each time.
With `CN(C(=O)CO)c1c(I)c(C(=O)NCC(O)CO)c(I)c(C(=O)NCC(O)CO)c1I` (stereo not drawn), the Potency entry in test [1], in test [2], in [8], in [3], in [10] and in test [9] was “inactive” each time. The Potency result in [5], in test [6] and in [7] was “inactive” throughout.
Turning to `COC(=O)[C@@H](N)CS`, the Potency entry in test [1], in test [2], in [8], in test [4], in test [10] and in test [9] was “inactive” each time. For the same compound, the Potency entry in test [5], in [6] and in test [7] was “inactive” throughout.
As to `CC(=O)c1ccc2c(c1)N(CCCN1CCN(CCO)CC1)c1ccccc1S2`, the Potency result in [1], in test [2], in test [8], in test [4], in test [9] and in test [5] was “inactive” throughout. In addition, the Potency entry in [6] and in test [7] was “inactive” each time.
As for `CN1c2cc(O)c(N=NC(N)=O)cc2CC1S(=O)(=O)O` (stereo not drawn), the Potency result in [1], in test [2], in test [8], in [4], in test [9] and in [5] was “inactive” each time. Besides, the Potency entry in test [6] and in [7] was “inactive” each time.
For `CC(C)[C@@H](N)C(=O)O`, the Potency entry in test [1], in test [2], in [8], in test [4], in test [9] and in test [5] was “inactive” throughout. Also, the Potency entry in test [6] and in [7] was “inactive” each time.
Consider `CCC(C)C(C(=O)OCC[N+](C)(CC)CC)c1ccccc1` (stereo not drawn), for which the Potency entry in test [1], in [8], in test [3], in test [4], in [10] and in test [9] was “inactive” throughout. For the same compound, the Potency entry in [5], in test [6] and in test [7] was “inactive” each time.
Take `CCCOc1ccc2nc(NC(=O)OC)sc2c1`: the Potency was 1.5 µM (active) in test [1], 1.88 µM (active) in test [2] and 7.5 µM (active) in test [10]. The Potency entry in test [8], in [4], in test [9], in test [5], in test [6] and in test [7] was “inactive” throughout.
Regarding `COc1cc(S(C)=O)ccc1-c1nc2ncccc2[nH]1` (stereo not drawn), the Potency result in test [1], in test [2], in [8], in test [3], in test [10] and in test [9] was “inactive” each time. In addition, the Potency result in test [5], in test [6] and in test [7] was “inactive” each time.
